# Reference: publication PMC7862700, “An all-to-all approach to the identification of sequence-specific readers for epigenetic DNA modifications on cytosine”
# How the values were obtained:
# Assay in all cases: DAPPL (digital affinity profiling via proximity ligation, sequencing); 10 mM Tris-HCl pH 7.5, 50 mM NaCl, 1 mM DTT, 4% glycerol, room temperature, 30 min; GST-TFs on glutathione beads, 16-mer random dsDNA library, 0.1% formaldehyde crosslink after washing; high values mean tight binding
# FLI1 = target: T1, FLI1 (Homo sapiens, UniProt Q01543 1-452); conditions: protein: recombinant; tags: N-terminal GST; dsDNA, one strand shown
# T1 sequence: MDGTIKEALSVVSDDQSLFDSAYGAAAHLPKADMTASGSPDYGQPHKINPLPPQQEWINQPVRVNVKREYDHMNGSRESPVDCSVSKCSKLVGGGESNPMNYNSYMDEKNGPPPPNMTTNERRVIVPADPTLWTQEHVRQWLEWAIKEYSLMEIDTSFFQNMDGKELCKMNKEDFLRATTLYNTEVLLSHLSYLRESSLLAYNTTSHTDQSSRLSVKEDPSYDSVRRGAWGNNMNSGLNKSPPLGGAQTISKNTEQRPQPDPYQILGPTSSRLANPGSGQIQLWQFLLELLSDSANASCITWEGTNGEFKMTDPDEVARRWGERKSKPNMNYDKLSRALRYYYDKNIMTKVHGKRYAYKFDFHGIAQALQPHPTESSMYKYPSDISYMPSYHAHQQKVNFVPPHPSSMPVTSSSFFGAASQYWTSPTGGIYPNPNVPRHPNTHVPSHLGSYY
# Outline: (§1)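 A tag-only sample was pooled with DNA-barcoded human transcription factors that had been expressed in yeast as GST fusions and captured on glutathione beads. The pools were incubated for 30 min at room temperature with 200 nmole of a random double-stranded 16-mer DNA library in Tris/NaCl/DTT/glycerol buffer, then washed, crosslinked with 0.1% formaldehyde, proximity-ligated (BsaI/T4 ligase, 1 h, 37 °C), PCR-amplified and sequenced on an Illumina NextSeq500. Binding signal is each hexamer's read frequency for a factor divided by its frequency for the tag-only sample.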
# ELK1 = target: T2, ELK1 (Homo sapiens, UniProt P19419 1-428); conditions: protein: recombinant; tags: N-terminal GST; dsDNA, one strand shown
# T2 sequence: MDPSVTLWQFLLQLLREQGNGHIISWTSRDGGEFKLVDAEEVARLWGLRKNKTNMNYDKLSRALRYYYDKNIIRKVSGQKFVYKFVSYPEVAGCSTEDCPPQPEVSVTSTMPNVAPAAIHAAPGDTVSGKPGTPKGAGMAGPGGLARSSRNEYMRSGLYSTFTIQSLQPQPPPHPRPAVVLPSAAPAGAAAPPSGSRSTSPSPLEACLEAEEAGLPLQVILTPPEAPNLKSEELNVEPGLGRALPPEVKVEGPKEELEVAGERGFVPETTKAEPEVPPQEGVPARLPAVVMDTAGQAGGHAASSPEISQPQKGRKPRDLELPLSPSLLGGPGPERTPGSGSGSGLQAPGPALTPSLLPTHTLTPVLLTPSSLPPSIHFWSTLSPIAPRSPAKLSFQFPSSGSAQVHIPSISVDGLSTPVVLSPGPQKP
# Outline: as §1
# GABPA = target: T3, GABPA (Homo sapiens, UniProt Q06546 1-454); conditions: protein: recombinant; tags: N-terminal GST; dsDNA, one strand shown
# T3 sequence: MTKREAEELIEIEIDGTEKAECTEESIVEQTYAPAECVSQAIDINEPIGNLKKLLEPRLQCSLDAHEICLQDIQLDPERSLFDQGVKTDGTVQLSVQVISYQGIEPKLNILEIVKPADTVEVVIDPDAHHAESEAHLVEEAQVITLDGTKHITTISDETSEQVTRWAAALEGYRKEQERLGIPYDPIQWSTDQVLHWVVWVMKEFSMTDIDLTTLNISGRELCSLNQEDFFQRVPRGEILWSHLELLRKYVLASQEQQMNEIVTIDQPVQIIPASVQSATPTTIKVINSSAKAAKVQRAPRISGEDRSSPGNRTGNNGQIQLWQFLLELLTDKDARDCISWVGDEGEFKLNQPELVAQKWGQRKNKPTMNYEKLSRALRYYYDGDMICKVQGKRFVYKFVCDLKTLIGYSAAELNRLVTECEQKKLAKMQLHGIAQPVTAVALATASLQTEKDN
# Outline: as §1
# ERG = target: T4, ERG (Homo sapiens, UniProt P11308 1-479); conditions: protein: recombinant; tags: N-terminal GST; dsDNA, one strand shown
# T4 sequence: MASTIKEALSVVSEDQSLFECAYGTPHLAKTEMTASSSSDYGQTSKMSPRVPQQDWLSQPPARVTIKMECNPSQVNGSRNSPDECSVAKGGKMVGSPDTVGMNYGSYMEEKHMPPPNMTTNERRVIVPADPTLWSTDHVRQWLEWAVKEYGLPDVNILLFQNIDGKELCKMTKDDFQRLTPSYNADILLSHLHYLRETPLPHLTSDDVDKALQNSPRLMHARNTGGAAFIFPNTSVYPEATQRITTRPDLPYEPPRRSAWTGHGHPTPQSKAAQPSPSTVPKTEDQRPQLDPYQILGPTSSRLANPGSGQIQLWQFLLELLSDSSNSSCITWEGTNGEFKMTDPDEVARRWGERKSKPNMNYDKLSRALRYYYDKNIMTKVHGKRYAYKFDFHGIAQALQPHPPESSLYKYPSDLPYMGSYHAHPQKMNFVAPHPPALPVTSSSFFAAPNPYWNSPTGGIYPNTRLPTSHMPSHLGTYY
# Outline: as §1
# ELF1 = ELF1 (Homo sapiens, UniProt P32519 1-619); conditions: protein: recombinant; tags: N-terminal GST; dsDNA, one strand shown
# Chain of ELF1 (P32519 whole entry): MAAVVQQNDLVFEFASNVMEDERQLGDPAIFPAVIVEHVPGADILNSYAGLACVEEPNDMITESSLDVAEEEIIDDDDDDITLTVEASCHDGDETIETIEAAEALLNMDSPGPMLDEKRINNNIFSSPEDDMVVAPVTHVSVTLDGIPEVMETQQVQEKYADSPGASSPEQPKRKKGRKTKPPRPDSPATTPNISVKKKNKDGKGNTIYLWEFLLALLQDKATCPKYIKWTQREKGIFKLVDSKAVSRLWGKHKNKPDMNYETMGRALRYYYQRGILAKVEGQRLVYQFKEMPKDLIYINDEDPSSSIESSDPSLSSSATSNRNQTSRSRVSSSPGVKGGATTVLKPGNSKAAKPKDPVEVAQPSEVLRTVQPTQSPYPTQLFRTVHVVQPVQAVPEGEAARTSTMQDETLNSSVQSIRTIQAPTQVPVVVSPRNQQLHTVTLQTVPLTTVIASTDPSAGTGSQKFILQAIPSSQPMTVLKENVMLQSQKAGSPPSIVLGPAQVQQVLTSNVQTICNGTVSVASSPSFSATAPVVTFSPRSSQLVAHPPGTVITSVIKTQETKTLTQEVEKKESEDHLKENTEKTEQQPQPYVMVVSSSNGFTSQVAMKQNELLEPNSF
# Outline: as §1
# EHF = target: T5, EHF (Homo sapiens, UniProt Q9NZC4 1-300); conditions: protein: recombinant; tags: N-terminal GST; dsDNA, one strand shown
# T5 sequence: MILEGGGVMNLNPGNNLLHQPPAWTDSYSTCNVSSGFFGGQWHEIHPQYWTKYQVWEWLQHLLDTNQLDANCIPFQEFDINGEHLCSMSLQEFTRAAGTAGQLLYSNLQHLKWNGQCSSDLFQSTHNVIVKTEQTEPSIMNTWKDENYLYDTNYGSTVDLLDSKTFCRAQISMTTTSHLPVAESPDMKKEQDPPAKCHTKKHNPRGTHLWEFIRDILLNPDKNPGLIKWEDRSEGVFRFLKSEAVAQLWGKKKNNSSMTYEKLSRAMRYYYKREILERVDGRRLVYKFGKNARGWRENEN
# Outline: as §1
# SPI1 = SPI1 (Homo sapiens, UniProt P17947 1-270); conditions: protein: recombinant; tags: N-terminal GST; dsDNA, one strand shown
# Outline: as §1
# SPIB = SPIB (Homo sapiens, UniProt Q01892 1-262); conditions: protein: recombinant; tags: N-terminal GST; dsDNA, one strand shown
# Chain of SPIB (Q01892 whole entry): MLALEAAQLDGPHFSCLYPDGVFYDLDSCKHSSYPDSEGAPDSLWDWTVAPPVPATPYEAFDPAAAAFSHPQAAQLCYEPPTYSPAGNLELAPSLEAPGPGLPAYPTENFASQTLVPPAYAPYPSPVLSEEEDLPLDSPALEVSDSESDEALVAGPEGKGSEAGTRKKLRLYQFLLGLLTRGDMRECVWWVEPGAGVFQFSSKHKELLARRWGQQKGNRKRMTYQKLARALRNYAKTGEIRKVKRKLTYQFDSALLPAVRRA
# Outline: as §1
# ELK3 = target: T6, ELK3 (Homo sapiens, UniProt P41970 1-407); conditions: protein: recombinant; tags: N-terminal GST; dsDNA, one strand shown
# T6 sequence: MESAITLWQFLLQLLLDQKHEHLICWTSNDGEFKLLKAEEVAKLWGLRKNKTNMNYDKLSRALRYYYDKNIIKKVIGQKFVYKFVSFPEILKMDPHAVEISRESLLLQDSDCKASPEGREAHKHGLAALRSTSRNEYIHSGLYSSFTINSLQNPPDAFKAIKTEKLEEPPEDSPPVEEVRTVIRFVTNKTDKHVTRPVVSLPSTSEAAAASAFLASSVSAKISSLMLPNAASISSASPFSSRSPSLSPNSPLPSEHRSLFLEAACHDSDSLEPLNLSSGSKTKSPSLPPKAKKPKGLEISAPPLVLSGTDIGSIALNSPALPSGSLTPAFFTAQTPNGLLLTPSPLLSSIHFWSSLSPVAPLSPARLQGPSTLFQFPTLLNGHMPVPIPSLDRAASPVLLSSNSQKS
# Outline: as §1
# FEV = target: T7, FEV (Homo sapiens, UniProt Q99581 1-238); conditions: protein: recombinant; tags: N-terminal GST; dsDNA, one strand shown
# T7 sequence: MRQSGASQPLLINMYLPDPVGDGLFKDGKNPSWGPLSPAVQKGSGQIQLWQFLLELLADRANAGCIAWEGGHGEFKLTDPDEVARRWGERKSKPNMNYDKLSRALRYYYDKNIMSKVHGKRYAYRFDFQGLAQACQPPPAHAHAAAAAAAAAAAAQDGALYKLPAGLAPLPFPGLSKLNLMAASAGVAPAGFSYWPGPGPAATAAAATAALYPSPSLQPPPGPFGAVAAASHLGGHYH
# Outline: as §1
# ETV5 = ETV5 (Homo sapiens, UniProt P41161 1-510); conditions: protein: recombinant; tags: N-terminal GST; dsDNA, one strand shown
# Chain of ETV5 (P41161 whole entry): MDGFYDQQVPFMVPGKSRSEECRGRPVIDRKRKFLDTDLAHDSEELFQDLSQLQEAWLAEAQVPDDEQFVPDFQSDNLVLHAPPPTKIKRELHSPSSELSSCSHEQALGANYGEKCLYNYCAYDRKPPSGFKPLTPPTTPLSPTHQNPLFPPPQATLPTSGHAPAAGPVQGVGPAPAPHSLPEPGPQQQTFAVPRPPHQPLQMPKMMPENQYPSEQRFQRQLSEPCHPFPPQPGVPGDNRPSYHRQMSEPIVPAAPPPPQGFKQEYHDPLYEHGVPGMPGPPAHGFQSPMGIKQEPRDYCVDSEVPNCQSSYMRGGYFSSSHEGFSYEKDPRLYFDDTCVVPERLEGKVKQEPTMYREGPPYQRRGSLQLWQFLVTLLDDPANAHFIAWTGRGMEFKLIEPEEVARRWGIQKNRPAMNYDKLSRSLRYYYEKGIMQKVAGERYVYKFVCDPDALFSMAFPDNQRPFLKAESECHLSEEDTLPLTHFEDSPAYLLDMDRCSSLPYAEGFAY
# Outline: as §1
# HSF1 = HSF1 (Homo sapiens, UniProt Q00613 1-529); conditions: protein: recombinant; tags: N-terminal GST; chain copies: 3; dsDNA, one strand shown
# Chain of HSF1 (Q00613 whole entry): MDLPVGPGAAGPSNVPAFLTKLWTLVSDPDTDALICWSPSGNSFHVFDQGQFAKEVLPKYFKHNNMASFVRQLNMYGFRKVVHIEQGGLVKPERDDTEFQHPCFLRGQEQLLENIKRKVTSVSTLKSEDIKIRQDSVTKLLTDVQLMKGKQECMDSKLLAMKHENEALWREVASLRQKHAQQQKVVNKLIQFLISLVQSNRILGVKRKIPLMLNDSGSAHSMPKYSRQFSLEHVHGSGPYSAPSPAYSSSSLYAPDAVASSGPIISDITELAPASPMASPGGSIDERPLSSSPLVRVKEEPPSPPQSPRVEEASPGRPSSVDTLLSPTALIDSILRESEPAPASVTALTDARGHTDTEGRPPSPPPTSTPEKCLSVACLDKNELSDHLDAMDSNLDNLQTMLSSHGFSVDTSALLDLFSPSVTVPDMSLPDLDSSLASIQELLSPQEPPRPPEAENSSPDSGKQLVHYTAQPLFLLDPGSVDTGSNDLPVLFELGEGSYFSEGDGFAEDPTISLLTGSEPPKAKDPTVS
# Outline: as §1
# SPIC = target: T8, SPIC (Homo sapiens, UniProt Q8N5J4 1-248); conditions: protein: recombinant; tags: N-terminal GST; dsDNA, one strand shown
# T8 sequence: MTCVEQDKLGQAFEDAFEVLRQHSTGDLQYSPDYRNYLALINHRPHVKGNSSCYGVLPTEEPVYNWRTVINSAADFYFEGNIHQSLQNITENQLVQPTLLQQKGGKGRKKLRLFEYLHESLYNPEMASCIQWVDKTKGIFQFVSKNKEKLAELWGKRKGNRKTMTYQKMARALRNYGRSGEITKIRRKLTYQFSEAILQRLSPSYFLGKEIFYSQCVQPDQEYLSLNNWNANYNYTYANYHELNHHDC
# Outline: as §1
# ELF4 = ELF4 (Homo sapiens, UniProt Q99607 1-663); conditions: protein: recombinant; tags: N-terminal GST; dsDNA, one strand shown
# Chain of ELF4 (Q99607 whole entry): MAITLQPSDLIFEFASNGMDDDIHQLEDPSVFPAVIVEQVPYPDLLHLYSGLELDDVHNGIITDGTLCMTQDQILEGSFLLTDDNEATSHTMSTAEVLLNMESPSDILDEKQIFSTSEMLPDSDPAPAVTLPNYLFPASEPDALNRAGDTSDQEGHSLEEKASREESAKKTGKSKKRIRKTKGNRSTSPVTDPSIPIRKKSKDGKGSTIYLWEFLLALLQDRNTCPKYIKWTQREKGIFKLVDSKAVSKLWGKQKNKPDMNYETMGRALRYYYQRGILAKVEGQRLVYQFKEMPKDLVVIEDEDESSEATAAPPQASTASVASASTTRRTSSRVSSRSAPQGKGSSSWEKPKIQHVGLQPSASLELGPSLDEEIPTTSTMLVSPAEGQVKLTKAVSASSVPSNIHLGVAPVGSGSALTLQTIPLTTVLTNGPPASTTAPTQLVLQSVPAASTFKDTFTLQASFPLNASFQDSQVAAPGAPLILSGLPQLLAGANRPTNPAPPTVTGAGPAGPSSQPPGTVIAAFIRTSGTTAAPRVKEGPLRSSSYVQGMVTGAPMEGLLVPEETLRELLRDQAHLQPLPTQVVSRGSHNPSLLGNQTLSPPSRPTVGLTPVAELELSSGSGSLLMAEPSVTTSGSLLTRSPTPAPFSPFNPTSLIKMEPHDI
# Outline: as §1
# ELK4 = target: T9, ELK4 (Homo sapiens, UniProt P28324-2 1-405); conditions: protein: recombinant; tags: N-terminal GST; dsDNA, one strand shown
# T9 sequence: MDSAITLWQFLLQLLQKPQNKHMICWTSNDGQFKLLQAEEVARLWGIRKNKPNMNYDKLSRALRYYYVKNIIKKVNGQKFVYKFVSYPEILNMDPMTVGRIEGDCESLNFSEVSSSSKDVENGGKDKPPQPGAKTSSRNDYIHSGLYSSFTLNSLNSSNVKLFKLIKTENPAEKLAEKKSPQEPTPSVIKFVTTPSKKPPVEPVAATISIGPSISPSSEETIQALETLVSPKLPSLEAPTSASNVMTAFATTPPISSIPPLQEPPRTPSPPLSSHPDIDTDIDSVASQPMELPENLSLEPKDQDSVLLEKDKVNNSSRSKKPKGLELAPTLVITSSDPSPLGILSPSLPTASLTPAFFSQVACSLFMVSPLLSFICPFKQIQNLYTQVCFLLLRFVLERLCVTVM
# Outline: as §1
# ETV2 = target: T10, ETV2 (Homo sapiens, UniProt O00321 1-342); conditions: protein: recombinant; tags: N-terminal GST; dsDNA, one strand shown
# T10 sequence: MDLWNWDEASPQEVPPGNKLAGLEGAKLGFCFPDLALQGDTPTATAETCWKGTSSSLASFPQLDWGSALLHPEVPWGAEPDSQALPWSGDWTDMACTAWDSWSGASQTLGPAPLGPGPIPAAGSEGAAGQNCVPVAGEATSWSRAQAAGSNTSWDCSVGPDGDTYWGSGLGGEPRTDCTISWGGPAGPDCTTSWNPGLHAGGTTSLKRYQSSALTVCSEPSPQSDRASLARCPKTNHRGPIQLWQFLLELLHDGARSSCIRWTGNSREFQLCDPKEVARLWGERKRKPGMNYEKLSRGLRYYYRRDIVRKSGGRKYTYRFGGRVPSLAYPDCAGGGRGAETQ
# Outline: as §1
# ELF3 = target: T11, ELF3 (Homo sapiens, UniProt P78545 1-371); conditions: protein: recombinant; tags: N-terminal GST; dsDNA, one strand shown
# T11 sequence: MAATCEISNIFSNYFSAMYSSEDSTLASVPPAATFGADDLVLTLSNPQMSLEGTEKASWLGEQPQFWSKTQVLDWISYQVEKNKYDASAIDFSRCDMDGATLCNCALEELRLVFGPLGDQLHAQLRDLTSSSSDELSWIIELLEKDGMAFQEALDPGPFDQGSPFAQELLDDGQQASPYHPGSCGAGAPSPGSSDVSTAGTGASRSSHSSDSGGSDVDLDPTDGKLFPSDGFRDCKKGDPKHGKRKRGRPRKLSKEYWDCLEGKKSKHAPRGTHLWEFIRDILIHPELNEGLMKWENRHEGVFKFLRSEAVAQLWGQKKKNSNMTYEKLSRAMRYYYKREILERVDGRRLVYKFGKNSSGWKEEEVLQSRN
# Outline: as §1
# CRX = CRX (Homo sapiens, UniProt O43186 1-299); conditions: protein: recombinant; tags: N-terminal GST; dsDNA, one strand shown
# Chain of CRX (O43186 whole entry): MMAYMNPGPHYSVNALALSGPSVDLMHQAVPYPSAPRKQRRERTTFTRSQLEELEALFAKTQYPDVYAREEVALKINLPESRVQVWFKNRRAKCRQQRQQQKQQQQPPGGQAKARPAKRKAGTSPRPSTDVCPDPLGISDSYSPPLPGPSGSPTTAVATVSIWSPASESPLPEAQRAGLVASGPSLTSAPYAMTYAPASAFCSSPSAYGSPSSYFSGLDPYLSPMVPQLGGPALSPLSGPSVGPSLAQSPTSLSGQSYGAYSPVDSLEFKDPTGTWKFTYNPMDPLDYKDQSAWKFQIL
# Outline: as §1
# ETV1 = ETV1 (Homo sapiens, UniProt P50549 1-477); conditions: protein: recombinant; tags: N-terminal GST; dsDNA, one strand shown
# Chain of ETV1 (P50549 whole entry): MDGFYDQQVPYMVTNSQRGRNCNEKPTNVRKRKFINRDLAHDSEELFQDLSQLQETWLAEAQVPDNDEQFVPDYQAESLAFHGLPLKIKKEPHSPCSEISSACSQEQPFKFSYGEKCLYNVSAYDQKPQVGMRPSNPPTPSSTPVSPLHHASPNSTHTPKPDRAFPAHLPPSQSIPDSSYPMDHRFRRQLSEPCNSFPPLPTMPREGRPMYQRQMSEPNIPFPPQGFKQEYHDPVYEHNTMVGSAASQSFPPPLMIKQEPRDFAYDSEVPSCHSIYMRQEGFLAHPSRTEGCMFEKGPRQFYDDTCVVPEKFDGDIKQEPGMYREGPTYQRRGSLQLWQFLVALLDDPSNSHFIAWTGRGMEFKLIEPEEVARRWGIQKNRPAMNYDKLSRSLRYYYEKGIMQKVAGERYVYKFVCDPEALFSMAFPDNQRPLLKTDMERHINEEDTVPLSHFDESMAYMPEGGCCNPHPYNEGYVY
# Outline: as §1
sequence,measurement,setting,value
CTACCC,binding signal,FLI1,"1.27 fold enrichment (6-mer frequency, TF over GST control)"
same,binding signal,ELK1,"1.32 fold enrichment (6-mer frequency, TF over GST control)"
same,binding signal,GABPA,"1.4 fold enrichment (6-mer frequency, TF over GST control)"
same,binding signal,ERG,"1.36 fold enrichment (6-mer frequency, TF over GST control)"
same,binding signal,ELF1,"1.33 fold enrichment (6-mer frequency, TF over GST control)"
same,binding signal,EHF,"1.27 fold enrichment (6-mer frequency, TF over GST control)"
same,binding signal,SPI1,"1.31 fold enrichment (6-mer frequency, TF over GST control)"
same,binding signal,SPIB,"1.34 fold enrichment (6-mer frequency, TF over GST control)"
same,binding signal,ELK3,"1.31 fold enrichment (6-mer frequency, TF over GST control)"
same,binding signal,FEV,"1.26 fold enrichment (6-mer frequency, TF over GST control)"
same,binding signal,ETV5,"1.28 fold enrichment (6-mer frequency, TF over GST control)"
same,binding signal,HSF1,"1.04 fold enrichment (6-mer frequency, TF over GST control)"
same,binding signal,SPIC,"1.47 fold enrichment (6-mer frequency, TF over GST control)"
same,binding signal,ELF4,"1.36 fold enrichment (6-mer frequency, TF over GST control)"
same,binding signal,ELK4,"1.23 fold enrichment (6-mer frequency, TF over GST control)"
same,binding signal,ETV2,"1.29 fold enrichment (6-mer frequency, TF over GST control)"
same,binding signal,ELF3,"1.3 fold enrichment (6-mer frequency, TF over GST control)"
same,binding signal,CRX,"1.08 fold enrichment (6-mer frequency, TF over GST control)"
same,binding signal,ETV1,"1.26 fold enrichment (6-mer frequency, TF over GST control)"
